# Most compounds without a hit are left out; they make up all but 1.2% or so of the library.
# gsp ag: agonists of gsp mutant (McCune-Albright syndrome). gsp mutant cells, cAMP HTRF, 30 min. Potency, µM (doses to about 76.9 µM), inactives show top-dose activation (cAMP increase), hits mostly activators. actives 0.13% (n = 340,000); active = well fitted activation curve with a large enough effect; inconclusive = small, poorly fitted or top-dose-only effect, or another doubt; inactive = no such curve, though single readings can be large or run the other way; cell line not stated here;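 also: phosphodiesterase inhibitor Ro 20-1724 added with compounds to block cAMP breakdown; potency is read from the fitted curve at half-maximal effect; nearly all actives have a fitted effect of over 60% in size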
#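 Cells stably selected in G418 were plated at 2000/well, grown 16-24 hr, then given compounds in DMSO with the PDE inhibitor […] (300 uM solution added) for 30 min at 37C; cAMP was read by HTRF.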
# Akt phos inh: Akt phosphorylation inhibition; AID 651550; actives 0.32% (n = 360,000); activity change, % for hits at 50 µM; Neuro2A IGF-stimulated pAkt S473 HTRF, 20 min; stronger effect = lower value; in the data active = activity change below about -80%; inconclusive = mostly about -51% to -80%; also: % is scaled to controls: 0 for no effect and ±100 for the full control effect
#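 Neuro2A cells in DMEM with 0.5% FBS, overnight at 37 deg C, given compound at single 50 µM final, then IGF (6 nM final) for 20 min at 37 deg C. Lysed; phospho-Akt Ser473 by HTRF after 24 h, 665/615 ratio.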
# gsp antag: gsp mutant antagonism. gsp-mutant cells, cAMP HTRF, 30 min. Potency, µM (top dose mostly 76.9 µM), without a hit: at the highest dose activity change, negative = inhibition, most hits filed as inhibitors. actives 0.4% (n = 340,000). AID 624288; calls by dose curve; cell line not stated here;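 also: intracellular cAMP measured with PDE inhibitor Ro 20-1724 present during compound exposure; potency is read from the fitted curve at half-maximal effect; % is scaled to controls: 0 for no effect and ±100 for the full control effect; nearly all actives have a fitted effect of over 65% in size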
#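 HTRF cAMP measurement after 30 min RT detection following 30 min, 37C compound treatment alongside […] (added as 300 uM solution) in G418-selected cells seeded at 2000/well and grown 16–24 h.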
# RXFP1 antagonist: blocks the human relaxin receptor RXFP1 | Q9HBX9 | HEK293-RXFP1, relaxin-stimulated cAMP HTRF, 30 min; stronger effect = lower value | activity change, negative = inhibition, % at 57.5 µM | actives 0.59% (n = 350,000) | AID 1259400;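 active = activity change of -60% or lower, but not beyond a set lower limit; inconclusive = change between -60% and -40%, or beyond the set limit; inactive = change above -40%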; also: % is scaled to controls: 0 for no effect and ±100 for the full control effect
# Target sequence (Q9HBX9 whole entry, looked up): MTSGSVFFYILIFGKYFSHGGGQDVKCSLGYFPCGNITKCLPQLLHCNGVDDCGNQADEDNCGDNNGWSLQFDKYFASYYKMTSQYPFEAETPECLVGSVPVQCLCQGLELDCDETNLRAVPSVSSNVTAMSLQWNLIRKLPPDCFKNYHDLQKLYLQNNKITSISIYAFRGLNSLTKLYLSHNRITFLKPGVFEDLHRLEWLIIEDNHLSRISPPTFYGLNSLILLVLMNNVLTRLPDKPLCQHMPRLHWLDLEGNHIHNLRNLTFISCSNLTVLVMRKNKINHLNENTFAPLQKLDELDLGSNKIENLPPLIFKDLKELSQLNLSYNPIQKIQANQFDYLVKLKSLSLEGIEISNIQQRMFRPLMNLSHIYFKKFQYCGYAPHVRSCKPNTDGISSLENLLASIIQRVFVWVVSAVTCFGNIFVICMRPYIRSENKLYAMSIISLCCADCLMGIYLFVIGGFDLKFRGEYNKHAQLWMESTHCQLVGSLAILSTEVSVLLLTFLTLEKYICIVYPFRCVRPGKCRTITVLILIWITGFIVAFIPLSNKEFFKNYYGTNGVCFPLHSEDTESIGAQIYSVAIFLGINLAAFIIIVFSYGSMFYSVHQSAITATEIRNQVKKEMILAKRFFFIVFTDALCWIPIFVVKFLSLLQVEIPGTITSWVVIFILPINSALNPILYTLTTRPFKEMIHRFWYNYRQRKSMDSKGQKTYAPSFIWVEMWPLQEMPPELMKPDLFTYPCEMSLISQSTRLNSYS
# RXFP1 agonist: activates the human relaxin receptor RXFP1 | actives 0.3% (n = 370,000) | Q9HBX9 | HEK293T-RXFP1 cAMP TR-FRET, 30 min; response scale: percent of porcine relaxin response, buffer zero | Potency, µM (titrated, usually from 57.5 µM), inactives show top-dose activation, usual class: activators; active = well fitted activation curve with a large enough effect; inconclusive = small, poorly fitted or top-dose-only effect; also: potency is read from the fitted curve at half-maximal effect; % is scaled to controls: 0 for no effect and ±100 for the full control effect; nearly all actives have a fitted effect of over 60% in size
#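 cAMP rise read by TR-FRET after 30 min, 37C compound exposure (up to 58 uM) in RXFP1-transfected HEK293 cells with Ro 20174 present. EC50 from Hill-equation fits, with 29 nM porcine relaxin as 100% and buffer as basal.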
# * = called active by the depositor; i = inactive; ? = inconclusive; . = no result shown; [ ] = dose if it differs, or a comment.
SMILES,gsp ag,Akt phos inh,gsp antag,RXFP1 antagonist,RXFP1 agonist
Cc1nn(-c2nc(-c3ccc(F)cc3)cc(C(F)(F)F)n2)c(C)c1Cl,.,.,.,-36,3%
CCOC(=O)c1c(NC(=O)CCC(=O)O)sc2c1CCCCC2,14%,i,-13%,8,2%
Cc1ccc(N(Cc2cccs2)C(=O)C(C)Oc2ccc(Cl)c(C)c2)cc1 (stereo unspecified),.,.,.,-100*,-2%
O=c1cc(-c2ccccc2)[nH]c2nc3ccccc3n12,?,-107%*,13%,-14,0%
COc1ccc(N(C)C(=O)c2cc3c(s2)-c2ccccc2OC3)cc1,.,.,.,-64*,0%
O=C(c1ccncc1)c1ccc(N2CCN(C3CC(=O)N(Cc4cccs4)C3=O)CC2)cc1 (stereo unspecified),-6%,i,35µM*,-8,3%
CC(=O)c1c(C)oc2ccc(NS(=O)(=O)c3ccc(F)cc3C)cc12,12%[15.4 µM],i,25µM*,-8,-3%
Cc1c(F)cc2c(=O)c(C(=O)O)cn3c2c1CCC3C (stereo unspecified),.,.,.,-7,.
CCc1nnc2n1N(C(C)=O)C(c1ccc(C(C)(C)C)cc1)=C(C(C)=O)S2,.,.,.,-30,2%
COc1cc(C(=O)OC(COCCC(C)C)CN2CCOCC2)cc(OC)c1OC (stereo unspecified),.,.,.,-9,.
N#C/C(=C\c1ccc(Cl)cc1)c1nc2ncccc2[nH]1,-39%,-105%*,14%,2,0%
O=C(O)c1ccccc1NCCc1ccccc1,.,.,.,-30,.
O=NN(CCCl)C(=O)NC1CCCCC1,.,.,.,6,.
O=C(COc1ccc2c3c(c(=O)oc2c1)CCC3)NCCCN1CCOCC1,?,i,-5%,13,16%
Cc1ccc(C)c(N2CCN(C(=O)C34CC5CC(C3)CC(n3nnc(C)n3)(C5)C4)CC2)c1,-3%[15.4 µM],i,40µM*,?,-3%
CCCCNc1c(-c2cccc(-c3ccc(OC)cc3)c2)nc2cc(C)ccn12,?,i,32µM*,.,.
CCOC(=O)c1cnc2ccc(OC(F)(F)F)cc2c1Nc1ccccc1C(=O)O,.,.,.,.,5%
Cc1onc(-c2ccccc2Cl)c1C(=O)Oc1ccc(Cl)cc1Cl,.,.,.,-78*,0%
OC(CN1CCCCC1)Cn1c2ccc(Cl)cc2c2cc(Cl)ccc21 (stereo unspecified),-17%[15.4 µM],i,15%,-62*,-1%
N#Cc1ccccc1CN1C(=O)c2ccccc2Sc2ccc(C(=O)OCc3ccco3)cc21,.,.,.,.,0%
O=C(CSc1ccc(Cl)cc1)N1CCC(c2nc3ccccc3s2)CC1,-18%,i,32µM*,-11,-3%
O=C(N/N=C/c1ccc([N+](=O)[O-])o1)c1cc2ccccc2o1,20%,i,2%,-9,3%
COc1ccc([C@H]2CC(=O)C=C(c3ccc(OC(F)(F)F)cc3)C2)cc1,-24%,i,-2%,.,1%
CC(C)C(CCNC1CCN(C)CC1)c1ccc(Cl)cc1 (stereo unspecified),10%,i,20%,?,-1%
CCc1ccc(OCC(=O)N(Cc2ccco2)Cc2ccco2)cc1,.,.,.,-40,0%
SMILES,gsp ag,Akt phos inh,gsp antag,RXFP1 antagonist,RXFP1 agonist
Cc1cc(C)c(O)c(-c2n[nH]c3c2C(c2cccc(O)c2)N(Cc2ccco2)C3=O)c1 (stereo unspecified),-19%,i,-20%,-80*,-2%
NC(=S)NN=Cc1nccc2ccccc12,6%,i,-4%,-76*,.
CC1CC(=O)c2cnc(NCc3ccco3)nc2C1 (stereo unspecified),19%,i,9%,-12,-1%
COc1cccc(CNS(=O)(=O)c2cc(CN3C(=O)c4cccnc4C3=O)ccc2OC)c1,6%,i,4%,13,21%
N#Cc1c(-c2ccc(Cl)cc2)cc(-c2cccs2)nc1SCC(=O)O,?,i,10µM*,-23,4%
CCc1ccc(-c2ccc3nnc(SCC(=O)NCC4CCCO4)n3n2)cc1 (stereo unspecified),12%[15.4 µM],i,15%,10,26%
CCOC(=O)c1ccc(NC(=O)CCc2nc(-c3ccccc3)no2)cc1,-19%,-101%*,40µM*,-17,-1%
COc1ccc(CCNC(=O)c2ccc3c(c2)c(C)c(C)n3Cc2ccc(F)cc2)c(OC)c1OC,.,.,.,-5,0%

# High-throughput results from PubChem BioAssay.
